Experimental findings from PubChem BioAssay (EPA / NIEHS) are described below.

Read-out in test [1]: Interleukin-6 (IL6), IL6 (gene 3569)
Nature of the test: BSK_CASM3C_IL6: BioMAP Diversity Plus: CASM3C Assay for Interleukin-6 (IL6) Biomarker Activity for (AID 2283040). The conditions noted are these: primary human coronary artery smooth muscle cells; actives raise or lower the signal.

Read-out in test [2]: Tissue plasminogen activator (tPA), PLAT (gene 5327)
Nature of the test: BSK_BE3C_tPA: BioMAP Diversity Plus: BE3C Assay for Tissue plasminogen activator (tPA) Biomarker Activity (AID 2283041).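 For outcome: tPA level quantified by ELISA one day after compound addition.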 The settings on record: primary human bronchial epithelial cells; actives raise or lower the signal. The essentials: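 tPA measured by ELISA 24 h after dosing human primary bronchial epithelial cells (BE3C system). Changes in either direction were fitted against DMSO. Parallel cultures were stained with SRB to flag overt cytotoxicity.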

Read-out in test [3]: Interleukin-8 (IL8), CXCL8 (gene 3576)
Nature of the test: BSK_CASM3C_IL8: BioMAP Diversity Plus: CASM3C Assay for Interleukin-8 (IL8) Biomarker Activity (AID 2283042).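 Note: IL-8 protein level quantified by ELISA.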 The settings on record: primary human coronary artery smooth muscle cells; actives raise or lower the signal.

Read-out in test [4]: Human Leukocyte Antigen - DR isotype (HLADR), HLA-DRA (gene 3122)
Nature of the test: BSK_CASM3C_HLADR: BioMAP Diversity Plus: CASM3C Assay for Human Leukocyte Antigen - DR isotype (HLADR) Biomarker Activity (AID 2283043).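 Note: cell-surface HLA-DR protein level quantified by ELISA.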 The conditions noted are these: primary human coronary artery smooth muscle cells; actives raise or lower the signal.

Read-out in test [5]: Macrophage colony-stimulating factor (MCSF), CSF1 (gene 1435)
Nature of the test: BSK_CASM3C_MCSF: BioMAP Diversity Plus: CASM3C Assay for Macrophage colony-stimulating factor (MCSF) Biomarker Activity (AID 2283044).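 Note: M-CSF protein amount quantified by ELISA after 24 h exposure.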 The conditions noted are these: primary human coronary artery smooth muscle cells; actives raise or lower the signal.

Read-out in test [6]: Low-density lipoprotein receptor (LDLR), LDLR (gene 3949)
Nature of the test: BSK_CASM3C_LDLR: BioMAP Diversity Plus: CASM3C Assay for Low-density lipoprotein receptor (LDLR) Biomarker Activity (AID 2283045).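 Note: LDLR protein level on the cell surface quantified by ELISA.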 The conditions noted are these: primary human coronary artery smooth muscle cells; actives raise or lower the signal.

Read-out in test [7]: Monocyte Chemoattractant Protein-1 (MCP1), CCL2 (gene 6347)
Nature of the test: BSK_CASM3C_MCP1: BioMAP Diversity Plus: CASM3C Assay for Monocyte Chemoattractant Protein-1 (MCP1) Biomarker Activity (AID 2283046).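 Note: MCP-1 level quantified by ELISA 24 h after dosing.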 The conditions noted are these: primary human coronary artery smooth muscle cells; actives raise or lower the signal.

The nature of test [8]: BSK_CASM3C_Proliferation: Cell Proliferation Assessment in the BioMAP Diversity Plus: CASM3C Assay (AID 2283047).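 Note: sulforhodamine B total protein stain as relative cell number at 560 nm; sub-confluent cells exposed 48 h before staining; fitted both ways against DMSO so gain or loss of cell number.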 The settings on record: primary human coronary artery smooth muscle cells.
Read-out in test [9]: Monokine induced gamma interferon (MIG), CXCL9 (gene 4283)
Nature of the test: BSK_CASM3C_MIG: BioMAP Diversity Plus: CASM3C Assay for Monokine induced gamma interferon (MIG) Biomarker Activity (AID 2283048).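 Note: MIG protein level measured by ELISA.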 The conditions noted are these: primary human coronary artery smooth muscle cells; actives raise or lower the signal.

Read-out in test [10]: serum amyloid A (SAA), SAA1 (gene 6288)
Nature of the test: BSK_CASM3C_SAA: BioMAP Diversity Plus: CASM3C Assay for serum amyloid A (SAA) Biomarker Activity (AID 2283049).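 Note: SAA protein level quantified by ELISA.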 The settings on record: primary human coronary artery smooth muscle cells; actives raise or lower the signal.

Test [11] can be described thus: BSK_CASM3C_SRB: Viability Assessment in the BioMAP Diversity Plus: CASM3C Assay (AID 2283050).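 Note: total protein by SRB staining as cytotoxicity measure in parallel cultures; cells exposed to compound for 24 h.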 The settings on record: primary human coronary artery smooth muscle cells.
Read-out in test [12]: Thrombomodulin, THBD (gene 7056)
Nature of the test: BSK_CASM3C_Thrombomodulin: BioMAP Diversity Plus: CASM3C Assay for Thrombomodulin Biomarker Activity (AID 2283051).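 Note: thrombomodulin protein level measured by ELISA 24 h after dosing.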 The conditions noted are these: primary human coronary artery smooth muscle cells; actives raise or lower the signal.

Read-out in test [13]: Tissue Factor, F3 (gene 2152)
Nature of the test: BSK_CASM3C_TissueFactor: BioMAP Diversity Plus: CASM3C Assay for Tissue Factor Biomarker Activity (AID 2283052).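 Note: cell surface tissue factor protein level read by ELISA.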 The settings on record: primary human coronary artery smooth muscle cells; actives raise or lower the signal.

Read-out in test [14]: Interferon-gamma inducible Protein 10 (IP10), CXCL10 (gene 3627)
Nature of the test: BSK_hDFCGF_IP10: BioMAP Diversity Plus: hDFCGF Assay for Interferon-gamma inducible Protein 10 (IP10) Biomarker Activity (AID 2283053). The conditions noted are these: primary human foreskin fibroblasts; actives raise or lower the signal. The essentials: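 ELISA quantification of IP-10 after a 24 h chemical exposure of human dermal foreskin fibroblast primary cultures. Both increases and decreases versus DMSO fitted.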

Read-out in test [15]: Urokinase-type plasminogen activator receptor (uPAR), PLAUR (gene 5329)
Nature of the test: BSK_CASM3C_uPAR: BioMAP Diversity Plus: CASM3C Assay for Urokinase-type plasminogen activator receptor (uPAR) Biomarker Activity (AID 2283054).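 Note: cell-surface uPAR protein level quantified by ELISA.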 The settings on record: primary human coronary artery smooth muscle cells; actives raise or lower the signal.

Read-out in test [16]: Vascular cell adhesion molecule 1 (VCAM1), VCAM1 (gene 7412)
Nature of the test: BSK_CASM3C_VCAM1: BioMAP Diversity Plus: CASM3C Assay for Vascular cell adhesion molecule 1 (VCAM1) Biomarker Activity (AID 2283055).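 Note: VCAM-1 protein level quantified by ELISA on the cells.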 The settings on record: primary human coronary artery smooth muscle cells; actives raise or lower the signal.

Read-out in test [17]: Collagen III, COL3A1 (gene 1281)
Nature of the test: BSK_hDFCGF_CollagenIII: BioMAP Diversity Plus: hDFCGF Assay for Collagen III Biomarker Activity (AID 2283056). The settings on record: primary human foreskin fibroblasts; actives raise or lower the signal. The essentials:
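Human foreskin primary fibroblasts were exposed to test chemicals for 24 h, after which collagen III was quantified by ELISA. Activity was fitted bidirectionally against DMSO as negative control and baseline.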

Read-out in test [18]: Epidermal growth factor receptor (EGFR), EGFR (gene 1956)
Nature of the test: BSK_hDFCGF_EGFR: BioMAP Diversity Plus: hDFCGF Assay for Epidermal growth factor receptor (EGFR) Biomarker Activity (AID 2283057). The conditions noted are these: primary human foreskin fibroblasts; actives raise or lower the signal. The essentials: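 EGFR levels by ELISA in human dermal fibroblast cultures, 24 h post-treatment, fitted bidirectionally versus DMSO. Parallel wells stained with sulforhodamine B to detect overt cytotoxicity.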

Read-out in test [19]: Interleukin-8 (IL8), CXCL8 (gene 3576)
Nature of the test: BSK_hDFCGF_IL8: BioMAP Diversity Plus: hDFCGF Assay for Interleukin-8 (IL8) Biomarker Activity (AID 2283058). The settings on record: primary human foreskin fibroblasts; actives raise or lower the signal. The essentials: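 hDFCGF human dermal fibroblasts; 24 h chemical exposure; IL-8 by ELISA; bidirectional curve fit vs DMSO baseline; gain or loss of signal scored.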

A short description of test [20]: BSK_hDFCGF_Proliferation: Cell Proliferation Assessment in the BioMAP Diversity Plus: hDFCGF Assay (AID 2283059).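 Note: curves fitted for both rise and fall of signal versus DMSO baseline.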 The conditions noted are these: primary human foreskin fibroblasts. The essentials: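 Steps: dose primary human dermal fibroblasts (foreskin); […] fix in 10% TCA; stain with 0.1% SRB; read 560 nm; fit gain or loss of signal against DMSO.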

Values joined by “and” are separate entries in the source; they are usually repeats but may differ in a detail not shown here. Equal values may be shown once. Some compounds were tested as several samples or in several runs, with calls that do not always agree. Active and inactive are the calls of the source. Rule for the calls: active = hit-call score of the fitted dose curve at least 0.9, where 1 is the maximum; inactive = score below 0.9.

For `c1ccc(Nc2cccc3ccccc23)cc1`, the AC50 (usually the concentration at which the activity in the assay is half-maximal) in [1] was 13.4 µM (active) and 12.9 µM (active); in [2] it was 30.6 µM (active) and 32.2 µM (active); in test [5] it was 20 µM (active) and 149 nM (active); in [7] it was 29.9 µM (active) and 28.9 µM (active); in test [8], 7.17 µM (active) and 25.9 µM (active); in test [11], 31.3 µM (active). Further, the AC50 is 10.1 µM (active) and 7.36 µM (active) in [12]; 2.1 µM (active) in test [13]; 30.3 µM (active) and 34.6 µM (active) in [14]; 10.5 µM (active) in test [15]; 7.35 µM (active) in [16]; 17.3 µM (active) and 13.9 µM (active) in test [17]. The AC50 in test [18] is 32.5 µM (active); in [19], 35.1 µM (active) and 36.6 µM (active); in test [20], 9.99 µM (active) and 12.2 µM (active). Further, the result in test [3], in test [4], in [6], in test [9], in test [10] and in test [11] was inactive. For the same compound, the result in test [13], in [15], in test [16] and in test [18] was inactive.

In the case of `c1ccc2c(c1)[nH]c1ccccc12`, the outcome in test [1], in test [2], in test [3], in test [4], in test [5] and in test [6] was inactive. The outcome in test [7], in [8], in test [9], in test [10], in [11] and in [12] was inactive. The result in test [13], in [14], in test [15], in test [16], in [17] and in [18] was inactive. The result in [19] and in [20] was inactive.

As for `Nc1nc(N)nc(-c2ccccc2)n1`, the outcome in test [1], in test [2], in test [3], in [4], in test [5] and in test [6] was inactive. For the same compound, the result in test [7], in test [8], in test [9], in [10], in test [11] and in test [12] was inactive. Further, the outcome in test [13], in [14], in test [15], in test [16], in test [17] and in test [18] was inactive. Moreover, the outcome in [19] and in test [20] was inactive. Besides, the values for the AC50 in test [13] and in test [16] were 0.0609 µM (active) and 0.268 µM (active), respectively.

In the case of `CCNc1nc(NC(C)(C)C)nc(OC)n1`, the result in test [1], in test [2], in [3], in test [4], in test [5] and in [6] was inactive. Moreover, the outcome in test [7], in test [8], in test [9], in [10], in [11] and in test [12] was inactive. Besides, the result in [13], in test [14], in test [15], in [16], in test [17] and in test [18] was inactive. Further, the outcome in [19] and in test [20] was inactive.

As to `Nc1cccc(N)n1`, the result in test [1], in test [2], in [3], in [4], in [5] and in test [6] was inactive. Besides, the outcome in test [7], in [8], in test [9], in test [10], in test [11] and in test [12] was inactive. Moreover, the result in test [13], in [14], in test [15], in [16], in test [17] and in [18] was inactive. For the same compound, the result in test [19] and in [20] was inactive.

As for `CCCCCC1=CCCC1=O`, the result in [1], in test [2], in [3], in test [4], in test [5] and in test [6] was inactive. In addition, the result in [7], in test [8], in test [9], in [10], in test [11] and in test [12] was inactive. In addition, the outcome in test [13], in [14], in test [15], in [16], in test [17] and in test [18] was inactive. Besides, the outcome in test [19] and in test [20] was inactive.
